Screens deposited in PubChem by National Center for Advancing Translational Sciences (NCATS).
Hits are enriched below; roughly 3.2% of the tested compounds scored in any of these assays.
15-hLO inh = qHTS Assay for Inhibitors of 15-hLO (15-human lipoxygenase). purified 15hLO-1, xylenol orange hydroperoxide absorbance. Potency, µM (titrated, usually from 57.1 µM), most hits filed as inhibitors. 74,000 compounds, 1.4% hits. AID 887, 2007; note: nearly all actives have a fitted effect of over 55% in size
Target sequence (P16050 whole entry, looked up): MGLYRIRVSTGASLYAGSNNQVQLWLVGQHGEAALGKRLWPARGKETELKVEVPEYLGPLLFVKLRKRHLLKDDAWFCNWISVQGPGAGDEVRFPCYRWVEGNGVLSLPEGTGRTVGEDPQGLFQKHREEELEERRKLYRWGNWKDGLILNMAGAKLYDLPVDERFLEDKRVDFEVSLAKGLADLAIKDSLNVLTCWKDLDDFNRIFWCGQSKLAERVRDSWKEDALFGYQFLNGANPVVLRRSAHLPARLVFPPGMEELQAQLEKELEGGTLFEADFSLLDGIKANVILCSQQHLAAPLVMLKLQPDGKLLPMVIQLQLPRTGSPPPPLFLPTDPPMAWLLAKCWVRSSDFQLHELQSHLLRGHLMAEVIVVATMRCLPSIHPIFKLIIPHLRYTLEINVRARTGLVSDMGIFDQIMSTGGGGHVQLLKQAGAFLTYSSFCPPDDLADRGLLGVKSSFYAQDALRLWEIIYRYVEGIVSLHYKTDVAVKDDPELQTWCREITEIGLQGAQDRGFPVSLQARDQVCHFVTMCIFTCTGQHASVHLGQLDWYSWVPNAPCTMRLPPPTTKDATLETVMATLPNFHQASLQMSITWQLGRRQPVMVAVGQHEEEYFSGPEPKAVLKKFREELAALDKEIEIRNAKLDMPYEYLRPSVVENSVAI
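Purified human 15hLO-1 (40 nM) in 25 mM Hepes pH 7.5, 0.01% Triton X-100, preincubated 15 min RT with compound, then 50 uM arachidonic acid for 6 min. Hydroperoxide read by ferrous/xylenol orange, 30 min; 573/405 nm absorbance ratio gave progress.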
ERK AVP inh = qHTS Assay for Inhibitors of the ERK Signaling Pathway using a Homogeneous Screening Assay; 72,000 compounds, 0.99% hits; HEK293-V1b, vasopressin-stimulated pERK AlphaScreen; AID 995, 2007; Potency, µM (highest dose often 57.5 µM), usual class: inhibitors; note: nearly all actives have a fitted effect of over 55% in size
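HEK293 cells stably expressing V1b receptor, seeded overnight in 1% FBS, were treated with compounds for 30 min at 37C, then stimulated 5 min with 25 nM vasopressin; phospho-ERK read by AlphaScreen SureFire after lysis.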
15-hLO-2 inh = qHTS Assay for Inhibitors of 15-hLO-2 (15-human lipoxygenase 2); purified 15hLO-2, xylenol orange hydroperoxide absorbance; Polyunsaturated fatty acid lipoxygenase ALOX15B (Homo sapiens), O15296; 110,000 compounds, 0.56% hits; Potency, µM (highest dose often 57.1 µM), usual class: inhibitors; AID 881, 2007; note: nearly all actives have a fitted effect of over 60% in size
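Purified human 15hLO-2 (50 nM) preincubated 15 min with compound, then 45 uM arachidonic acid for 90 min at RT in 25 mM Hepes pH 7.5, 0.01% Triton X-100. Hydroperoxide detected by Fe-xylenol orange; 573/405 nm absorbance ratio.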
CRE-bla Fsk = Cell signaling CRE-BLA (Fsk stim); CHO CRE-bla reporter (cAMP response element driving beta-lactamase), forskolin EC10, beta-lactamase ratio; Potency, µM (doses to about 38.2 µM), hits mostly activators; 71,000 compounds, 2.5% hits; AID 662, 2007; active = well fitted activation curve with a large enough effect in the signal ratio, with a control signal flat, not every such curve was filed as active; inconclusive = small, poorly fitted or top-dose-only effect, or effect the other way, or a change in a side signal; the % refers to the signal ratio
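Modulation of forskolin-driven signalling is measured in CHO cells carrying a CRE-controlled beta-lactamase reporter. Cells are stimulated with EC10 NKH 477 in the presence of titrated compound for 3 h at 37 °C, then loaded with CCF4 for 2 h at room temperature.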
Hits are given with their value; ! = not active in a repeat; [ ] = dose if it differs, or a comment. Unless noted, calls come from the whole dose curve; as a rule, active = well fitted inhibition curve with a large enough effect; inconclusive = small, poorly fitted or top-dose-only effect; inactive = no such curve, though single readings can be large or run the other way.

What do the screens show for `NC(=O)CNCCC(c1ccccc1)c1ccccc1`?
15-hLO inh: 20µM!; ERK AVP inh: inactive; 15-hLO-2 inh: inactive; CRE-bla Fsk: inactive

How did NCS(=O)(=O)O do in these assays?
15-hLO inh: inactive[11.4 µM]; ERK AVP inh: inactive[11.5 µM]; 15-hLO-2 inh: inactive[11.4 µM]; CRE-bla Fsk: inactive[7.6 µM]

What do the screens show for `COc1cc2c(C(=O)NCCCN3CCN(c4cccc(Cl)c4)CC3)cn(C)c(=O)c2cc1OC`?
15-hLO inh: inactive; ERK AVP inh: inactive; 15-hLO-2 inh: inactive; CRE-bla Fsk: 3.98µM

Results for CCOCCOC(=O)C1=C(C)Nc2ccc(C)cc2S1 ?
15-hLO inh: inconclusive; ERK AVP inh: inactive; 15-hLO-2 inh: 16µM; CRE-bla Fsk: inconclusive

What do the screens show for `COc1ccc(-c2cc(C(=O)O)c3c(C)nn(-c4ccccn4)c3n2)cc1`?
15-hLO-2 inh: inactive

What do the screens show for `N#CCCn1c(=O)c(-c2ccc(F)cc2)nc2cnc(N3CCNCC3)nc21`?
15-hLO inh: inactive; ERK AVP inh: inactive; 15-hLO-2 inh: inactive; CRE-bla Fsk: inconclusive

How did C/C(CCC(=O)OC[C@@H]1O[C@H](C#Cc2ccccc2)C=C[C@@H]1Oc1ccc(C)cc1)=N/OC[C@@H](C)[C@H](OCc1ccccc1)C(C)C do in these assays?
15-hLO inh: inactive[11.4 µM]; ERK AVP inh: inactive[11.5 µM]

How did COC(=O)c1ccc(Cn2cnc3c(cnn3-c3ccc(Cl)cc3)c2=O)o1 do in these assays?
15-hLO inh: inactive; ERK AVP inh: inconclusive; CRE-bla Fsk: 6.31µM

What do the screens show for `CCC(=O)NCCc1cc2cc(C)c(C)cc2[nH]c1=O`?
15-hLO inh: inactive; ERK AVP inh: inactive; 15-hLO-2 inh: inactive; CRE-bla Fsk: inactive

What do the screens show for `Cc1ccc(-n2ncc3c(=O)[nH]c(SC(C)C)nc32)cc1`?
15-hLO inh: inactive; CRE-bla Fsk: 2µM

Results for N#Cc1cccc(-c2cc(NCc3ccccc3)ncn2)c1 ?
15-hLO inh: inactive; ERK AVP inh: 20µM; 15-hLO-2 inh: inactive; CRE-bla Fsk: inconclusive

What do the screens show for `OC[C@H](CCc1c[nH]c2ccccc12)c1c[nH]c2ccccc12`?
15-hLO inh: 3.2µM; ERK AVP inh: inactive[11.5 µM]; 15-hLO-2 inh: inactive[11.4 µM]; CRE-bla Fsk: inactive[7.6 µM]

How did CCOC(=O)c1cc(-c2ccncc2)nc2c1c(C)nn2-c1ccccn1 do in these assays?
15-hLO inh: inactive; ERK AVP inh: inactive; 15-hLO-2 inh: inactive; CRE-bla Fsk: 3.16µM

How did O=C(Nc1nc2c(Cl)cccc2s1)c1ccc(Br)o1 do in these assays?
15-hLO inh: inactive; ERK AVP inh: 25.1µM; 15-hLO-2 inh: inactive; CRE-bla Fsk: inactive

Results for CSc1nc(C)cc(Nc2ccc(O)c(CN3CCOCC3)c2)n1 ?
15-hLO inh: inactive[11.4 µM]; ERK AVP inh: inactive[11.5 µM]; 15-hLO-2 inh: inactive[11.4 µM]; CRE-bla Fsk: inactive[7.6 µM]

How did CCNc1ncc2nc(-c3ccc(F)cc3)c(=O)n(C[C@H]3CCCO3)c2n1 do in these assays?
15-hLO inh: inactive; ERK AVP inh: inactive; 15-hLO-2 inh: inactive; CRE-bla Fsk: 2.51µM

How did COC(=O)[C@@H]1[C@@H]2C[C@H]3c4[nH]c5ccccc5c4CCN3C[C@@H]2CC[C@@H]1O do in these assays?
15-hLO inh: inactive[11.4 µM]; ERK AVP inh: inactive[11.5 µM]; 15-hLO-2 inh: inactive[11.4 µM]; CRE-bla Fsk: inconclusive

How did CN1CCN(c2ncc3nc(-c4cccc(C#N)c4)c(=O)n(CCC#N)c3n2)CC1 do in these assays?
15-hLO inh: inactive; ERK AVP inh: inactive; 15-hLO-2 inh: inactive; CRE-bla Fsk: 10µM

How did CCOC(=O)c1cc(-c2ccccc2)sc1NC(=S)Nc1cc(C)ccn1 do in these assays?
15-hLO-2 inh: 10µM

Results for C=CCOC(=O)C(C(C)=O)C(NC(=O)OC)c1cccs1 (configuration not stated) ?
15-hLO inh: inactive[11.4 µM]; ERK AVP inh: inactive[11.5 µM]

How did Oc1ccccc1-c1cc(-c2ccco2)[nH]n1 do in these assays?
15-hLO-2 inh: inactive

Results for COc1ccc(C(=O)N2CCC[C@@]3(CCN(c4cccc(-c5ccccc5)c4)C3)C2)cc1 ?
15-hLO inh: 25µM; ERK AVP inh: inactive; 15-hLO-2 inh: inconclusive; CRE-bla Fsk: inactive

How did O=C(CSc1nc2ccccc2c(=O)[nH]1)c1ccc(O)c(O)c1 do in these assays?
15-hLO inh: inconclusive; ERK AVP inh: 16µM; 15-hLO-2 inh: inactive; CRE-bla Fsk: inactive

How did COc1ccccc1CC(Cc1nc2ccccc2[nH]1)c1nc2ccccc2[nH]1 (configuration not stated) do in these assays?
15-hLO inh: inactive; ERK AVP inh: 32µM; 15-hLO-2 inh: inactive
